This note sets out measurements from PubChem BioAssay (NCATS).

Unmarked numbers belong to inactive results. Results filed as inconclusive are left out. The source made the active and inactive calls. The call rests on the fitted dose curve; in most records, active means well fitted curve in the direction sought with a large enough effect; inconclusive means small, poorly fitted or top-dose-only effect, or another doubt; inactive means no such curve, though single readings can be large; an effect the other way counts as inactive or inconclusive.

Test [1] is described as follows: P-glycoprotein substrates identified in KB-8-5-11 adenocarcinoma cell line, qHTS therapeutic library screen (AID 1346987). Further: nearly all actives have a fitted effect of over 65% in size. Further: potency means the concentration at half of the fitted maximal effect. On activity change, negative = cytotoxicity: on the % scale 0 is the no-effect control and ±100 the full control effect. Put shortly:
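KB-8-5-11: colchicine-selected sub-line of KB-3-1 over-expressing P-gp; assay medium lacked colchicine. 72 h drug exposure at 37 degree C, CellTiter-Glo.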

A short description of test [2]: Primary qHTS for inhibitors of nuclear receptor binding SET domain protein 2 (NSD2) in an isogenic RCH-ACV NSD2 p.E1099K mutant (9B) (AID 1645876). Further: nearly all actives have a fitted effect of over 70% in size. Further: potency means the concentration at half of the fitted maximal effect.
For test [3], the target named is Phospholipid hydroperoxide glutathione peroxidase GPX4 (Homo sapiens) (UniProt P36969). In words: Primary qHTS Assay for Inhibitors of Recombinant Selenoprotein Glutathione Peroxidase 4 (GPX4) (AID 1845192). Further: nearly all actives have a fitted effect of over 65% in size. In short, it runs like this:
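GR-coupled assay: recombinant GPX4 preincubated 30 min with compound at room temperature; final 200 nM GPX4, 1 mM GSH, 0.5 mM cumene hydroperoxide, 0.5 mM NADPH, 100 nM GR, 0.01% BSA, pH 7.5 Tris. NADPH fluorescence (340/450 nm) read at 0 and 15 min.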
For orientation: In qHTS, concentration-response curves come from the screen itself.

Test [4] has as its target Luciferin 4-monooxygenase (Photinus pyralis) (UniProt P08659). The test can be described thus: Primary firefly luciferase (FLuc) qHTS assay for identification of artifact compounds. (AID 1845220). Further: nearly all actives have a fitted effect of over 60% in size. The conditions noted are these: outcome: dose series up to 54.1 µM unless noted. In short, it runs like this: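 D-luciferin and ATP (10 uM each, final) in Tris acetate buffer pH 7.6 were incubated with compounds for 15 min at room temperature. The reaction was started with 10 nM Photinus pyralis luciferase and luminescence read after 5 min. Percent inhibition was fitted to a 4-parameter Hill equation.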

For another test, the system named is CRL-7250. The test can be described thus: Cytotoxic Profiling of Annotated Libraries Using Quantitative High-Throughput Screening (AID 1296008). Further: nearly all actives have a fitted effect of over 60% in size. Further: potency means the concentration at half of the fitted maximal effect. On max response: on the % scale 0 is the no-effect control and ±100 the full control effect. Conditions: Five cell lines viability, CellTiter-Glo ATP luminescence, 48-72 h; max response: stronger effect = lower value. Put shortly: (§1)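 Cells exposed to compounds for 48 or 72 hr at 37 degrees Celsius. Viability read as ATP-coupled luminescence with CellTiter-Glo after 10 min at room temperature.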
A general note: Cellular ATP, detected with luciferase, serves as a proxy for viable cell number.

The subject of another test is HEK293. The description is as above. Conditions: Five cell lines viability, CellTiter-Glo ATP luminescence, 48-72 h; max response: stronger effect = lower value. In short, it runs like this:
as §1

The test system of another test is NIH3T3. The test is described as above. Conditions: Five cell lines viability, CellTiter-Glo ATP luminescence, 48-72 h; max response: stronger effect = lower value. Put shortly: as §1
The test system of another test is C33A. In words: Primary qHTS to identify gynecologic anti-cancer compounds using libraries of approved drugs and bioactive compounds (AID 1345084). Further: nearly all actives have a fitted effect of over 55% in size. Further: potency means the concentration at half of the fitted maximal effect. On activity change, negative = cytotoxicity: on the % scale 0 is the no-effect control and ±100 the full control effect. The conditions noted are these: Gynecologic cancer cell panel viability, ATPlite luminescence, 48 h; series mostly up to 57.5 µM. In short, it runs like this:
(§2)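 Five-point cytotoxicity, 48 h drug exposure at 37 C, 5% CO2, on cells seeded 16 h beforehand. ATP content read by ATPlite luminescence.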

For a further test, the system named is CAOV3. The description is as above. The conditions noted are these: Gynecologic cancer cell panel viability, ATPlite luminescence, 48 h; series mostly up to 57.5 µM. Put shortly: as §2
A further test has as its system CASKI. Described as above. The conditions noted are these: Gynecologic cancer cell panel viability, ATPlite luminescence, 48 h; series mostly up to 57.5 µM. In short, it runs like this: as §2
In the next test the test system is Es-2. The description is as above. The conditions noted are these: Gynecologic cancer cell panel viability, ATPlite luminescence, 48 h; series mostly up to 57.5 µM. Put shortly:
as §2

A further test concerns Hek293T. Described as above. The conditions noted are these: Gynecologic cancer cell panel viability, ATPlite luminescence, 48 h, control line for the selectivity index; series mostly up to 57.5 µM. Put shortly:
as §2

Another test concerns JEG-3. The test is described as above. Conditions: Gynecologic cancer cell panel viability, ATPlite luminescence, 48 h; series mostly up to 57.5 µM. In short, it runs like this:
as §2

Another test relates to OV90. The test is described as above. Conditions: Gynecologic cancer cell panel viability, ATPlite luminescence, 48 h; series mostly up to 57.5 µM. In short, it runs like this:
as §2

In another test the test system is PA-1. Described as above. The conditions noted are these: Gynecologic cancer cell panel viability, ATPlite luminescence, 48 h; series mostly up to 57.5 µM. Put shortly: as §2
The test system of another test is Tov-21-G. The test is described as above. Conditions: Gynecologic cancer cell panel viability, ATPlite luminescence, 48 h; series mostly up to 57.5 µM. Put shortly:
as §2

In the next test the test system is Tov112D. The description is as above. The conditions noted are these: Gynecologic cancer cell panel viability, ATPlite luminescence, 48 h; series mostly up to 57.5 µM. Put shortly:
as §2

The target of test [5] is Calcium and integrin-binding protein 1 (Homo sapiens) (UniProt Q99828). The test can be described thus: Primary qHTS for Identification of Calcium Integrin Binding Protein 1 (CIB1) Competitor (AID 1508620).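 Further: GST tagged CIB1 binding a fluorescein labelled alphaIIb integrin peptide tracer; top concentration of the series differs between compounds; on the % scale 0 is the no-effect control and ±100 the full control effect.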 In short, it runs like this:
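Fluorescence polarization competition: GST-tagged CIB1 (1 uM final) preincubated with compound 15 min at room temperature, then FITC-labelled alphaIIb peptide (100 nM final) added. After 15 min at room temperature, polarization read at Ex 480/Em 540.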

Test [6] deals with Nanoluciferase (engineered Oplophorus gracilirostris luciferase). The test can be described thus: Primary Nanoluciferase (NLuc) qHTS assay for identification of artifact compounds. (AID 1845222).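 Further: 0% = DMSO and -100% = no enzyme.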 Put shortly: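 Diluted conditioned medium from NLuc-expressing S16 cells treated with compounds for 15 min at room temperature, then Nano-Glo substrate added; luminescence read after 5 min. Percent inhibition versus no-enzyme and DMSO controls fitted to 4-parameter Hill equation.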

The test system of a further test is HaCat. The test can be described thus: Cytotoxic Profiling of Annotated Libraries Using Quantitative High-Throughput Screening (AID 1296008). Further: nearly all actives have a fitted effect of over 60% in size. Further: potency means the concentration at half of the fitted maximal effect. Conditions: Five cell lines viability, CellTiter-Glo ATP luminescence, 48-72 h; max response: stronger effect = lower value. In short, it runs like this:
as §1

Phospholipid hydroperoxide glutathione peroxidase GPX4 (Homo sapiens), sequence (P36969 whole entry, looked up): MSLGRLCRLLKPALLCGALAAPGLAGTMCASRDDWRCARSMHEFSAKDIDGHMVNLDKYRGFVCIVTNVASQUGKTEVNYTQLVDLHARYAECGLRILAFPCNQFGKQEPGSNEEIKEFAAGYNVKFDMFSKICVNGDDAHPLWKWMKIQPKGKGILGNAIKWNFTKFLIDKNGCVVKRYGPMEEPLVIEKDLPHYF
Calcium and integrin-binding protein 1 (Homo sapiens), sequence (Q99828 whole entry, looked up): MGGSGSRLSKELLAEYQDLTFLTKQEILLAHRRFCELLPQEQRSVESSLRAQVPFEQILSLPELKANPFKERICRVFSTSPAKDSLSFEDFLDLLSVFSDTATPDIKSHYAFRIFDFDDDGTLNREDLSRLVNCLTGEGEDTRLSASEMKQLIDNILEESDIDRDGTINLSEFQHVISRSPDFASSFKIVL

For `C=C(C)[C@@H]1[C@H]2OC(=O)[C@H]1[C@]1(O)C[C@H]3O[C@]34C(=O)O[C@H]2[C@]14C`, the Potency entry (in test [1]; in [2]; in test [3]; in the test on C33A; in the test on CAOV3; in the test on CASKI) was “inactive” each time. Moreover, the Potency result in the test on Es-2, with Hek293T, in the test with JEG-3, in the test on OV90, in the test with PA-1 and with Tov-21-G was “inactive” throughout. The Potency result in the test on Tov112D is “inactive”. Further, the molecule was called inactive (in test [4]; in the test on CRL-7250; in the test with HEK293; in the test with NIH3T3).
For the molecule `COC(=O)C1=COC(C)C2CN3CCC4(C(=O)Nc5ccccc54)C3CC12` (stereo not drawn), the Potency entry (in test [1]; in test [5]; in test [2]; in test [3]; in test [6]; in the test with C33A) was “inactive” in each case. For the same molecule, the Potency result in the test on CAOV3, with CASKI, in the test on Es-2, with Hek293T, in the test on JEG-3 and in the test on OV90 was “inactive” throughout. Also, the Potency result in the test with PA-1, with Tov-21-G and with Tov112D was “inactive” throughout. Further, in [4], the molecule was classed as inactive. For the same molecule, the max response with CRL-7250 is -2.61%; in the test on HEK293 it was -24%; in the test on HaCat, 2.66%; with NIH3T3, -11.4%.
Regarding `Nc1ncnc2c1ncn2[C@@H]1O[C@@H]2COP(O)(=S)O[C@H]2[C@H]1O` (stereo partly drawn), the activity change, negative = cytotoxicity was 2.93% [at 9.29 µM] in test [1]; 2.33% [at 11.6 µM] with C33A; 2.86% [at 11.6 µM] in the test on CAOV3; -3.97% [at 11.6 µM] in the test on CASKI; 5.19% [at 11.6 µM] in the test on Es-2; 0.669% [at 11.6 µM] in the test on Hek293T. For the same molecule, the activity change, negative = cytotoxicity is 6.35% [at 11.6 µM] with JEG-3; 0.349% [at 11.6 µM] in the test with OV90; 15.5% [at 11.6 µM] with PA-1; 2.4% [at 11.6 µM] with Tov-21-G; 7.56% [at 11.6 µM] in the test with Tov112D. Also, the Potency result in test [5] was “inactive”. Besides, the outcome in test [2] is “inactive [at 9.23 µM]”; in [3], “inactive [at 9.73 µM]”; in [4], “inactive [at 11.6 µM]”. For the same molecule, the max response in the test on CRL-7250 was 1.79%; with NIH3T3, 4.38%. In addition, in the test on HEK293, the outcome was inactive.
On to `Cc1cccc(NC(=O)N[C@H]2CN(C)c3ccccc3C(c3ccccc3)=N2)c1`, for which the Potency entry (in [5]; in test [3]; with C33A; with CAOV3; with CASKI; in the test with Es-2) was “inactive” throughout. Also, the Potency result with Hek293T, in the test with JEG-3, in the test with OV90, with PA-1, with Tov-21-G and in the test with Tov112D was “inactive” in each case. For the same molecule, the outcome (in test [4]; in the test on HaCat) was inactive. Also, the max response was -1.7% in the test with CRL-7250, -2.16% in the test on HEK293 and -5.29% in the test with NIH3T3.
For `COC1C(O)C(C)OC(OC2C(CO)O[C@@H](O[C@@H]3CC4CCC5C(CC[C@]6(C)[C@@H](C7=CC(=O)OC7)CC[C@]56O)[C@@]4(C)[C@H](OC(C)=O)C3)C(O)C2O)C1O` (stereo partly drawn), the Potency in test [1] was 2.73 µM (active); in [2], 2.16 µM (active); with CRL-7250 it was 2.17 µM (active); in the test on HEK293, 2.43 µM (active); with HaCat, 4.32 µM (active); with C33A it was 3.55 µM (active). The Potency is 6.31 µM (active) with Es-2, 3.55 µM (active) in the test with Hek293T, 3.55 µM (active) in the test with Tov-21-G and 2.82 µM (active) with Tov112D. Also, the Potency result (in test [5]; in test [3]; in test [6]; in the test with OV90) was “inactive” throughout. For the same molecule, the outcome in [4] is “inactive [at 25.7 µM]”. Moreover, the result with NIH3T3 was inactive.
